Measured values as given in the supplement of paper PMC10127200.
Where a name gives a salt, the structure may show the parent alone.

Experiments:
Assay in all cases: Euclidean distance of Cell Painting phenotypic profile (signed KS, 77 features) to DMSO centroid (dimensionless distance); 5 or 10 uM (library dependent); higher = stronger phenotypic change vs DMSO (phenoactivity)
Details in all cases: 48 h
786-O = tested on: 786-O
Summary of the method: (§1)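 Phenoactivity is computed as Euclidean distance to the median vehicle profile. The profiles, drawn from 77 Harmony features scored as signed Kolmogorov-Smirnov statistics versus same-plate vehicle wells, were corrected for plate position, correlation-weighted and replicate-averaged at the top dose. Stained cells were imaged confocally at 20X (9 fields/well) after 48 h with library compounds at 10 or 5 uM, 0.1% DMSO final, in five cancer lines and a healthy fibroblast line.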

A549 = tested on: A549
Summary of the method: as §1

DU145 = tested on: DU145
Summary of the method: as §1

FB = tested on: FB
Summary of the method: as §1

HEPG2 = tested on: HEPG2
Summary of the method: as §1

OVCAR4 = tested on: OVCAR4
Summary of the method: as §1

Row | SMILES | Euclidean distance (786-O) | Euclidean distance (A549) | Euclidean distance (DU145) | Euclidean distance (FB) | Euclidean distance (HEPG2) | Euclidean distance (OVCAR4)
1 | C=C1CC[C@H](O)C/C1=C/C=C1\CCC[C@]2(C)[C@@H]([C@H](C)CCCC(C)(C)O)CC[C@@H]12 [Calcifediol] | 1.61 | 0.811 | 0.927 | 1.4 | 0.618 | 2.24
2 | O=C(O)CCC(=O)c1ccc(-c2ccccc2)cc1 [Fenbufen] | 0.582 | 1.6 | 0.988 | 0.916 | 0.887 | 1.11
3 | O=c1ccn(C2OC(COP(=O)(O)O)C(O)C2O)c(=O)[nH]1 (stereo not drawn) [Uridine 5'-monophosphate] | 1.18 | 1.21 | 1.33 | 1.3 | 1.01 | 1.23
4 | O=C1c2ccccc2C(=O)c2c1ccc(O)c2O [Alizarin] | 1.65 | 1.45 | 1.35 | 1.58 | 1.48 | 1.07
5 | O=c1ccn([C@@H]2O[C@H](COP(=O)(O)OP(=O)(O)OP(=O)(O)OP(=O)(O)OC[C@H]3O[C@@H](n4ccc(=O)[nH]c4=O)[C@H](O)[C@@H]3O)[C@@H](O)[C@H]2O)c(=O)[nH]1 [Diquafosol Tetrasodium] | 0.977 | 0.68 | 0.599 | 1.1 | 0.787 | 1.2
6 | COc1cccc(OC)c1C(=O)OCc1cc(O)ccc1O[C@@H]1O[C@H](CO)[C@@H](O)[C@H](O)[C@H]1O [Curculigoside] | 0.665 | 0.731 | 0.819 | 0.662 | 0.446 | 1.36
7 | CC(C)(C)NCC(O)COc1cccc2c1CCC(=O)N2 (stereo not drawn) [Carteolol HCl] | 1.14 | 0.612 | 0.836 | 1.22 | 0.541 | 2.01
8 | O=S(=O)(O)c1cc(O)ccc1O [Ethamsylate] | 0.716 | 0.847 | 0.74 | 1.11 | 0.713 | 1.57
9 | CC(C)C[C@H](NC(=O)CNC(=O)[C@H](Cc1ccc(O)cc1)NC(=O)[C@H](CO)NC(=O)[C@H](Cc1c[nH]c2ccccc12)NC(=O)[C@H](Cc1cnc[nH]1)NC(=O)[C@@H]1CCC(=O)N1)C(=O)N[C@@H](CCCNC(=N)N)C(=O)N1CCC[C@H]1C(=O)NCC(N)=O [Gonadorelin Acetate] | 1.59 | 1.23 | 0.611 | 1.19 | 0.828 | 1.22
10 | Oc1c(Cl)cc(Cl)c(Cl)c1Cc1c(O)c(Cl)cc(Cl)c1Cl [Hexachlorophene] | 2.16 | 1.62 | 1.19 | 3.31 | 2.53 | 1.64
11 | COc1cccc(C=NCCN=Cc2cccc(OC)c2[O-])c1[O-].[Cl-].[Mn+3] | 1.28 | 0.596 | 0.577 | 0.887 | 2.11 | 1.14
12 | O=c1cc(CO)occ1O [Kojic acid] | 1.24 | 0.713 | 0.837 | 0.833 | 0.625 | 1.14
13 | C=C1/C(=C\C=C2/CCC[C@]3(C)[C@@H]([C@H](C)/C=C/[C@H](C)C(C)C)CC[C@@H]23)C[C@@H](O)C[C@@H]1O [Doxercalciferol] | 2.73 | 1.49 | 6.05 | 1.9 | 2.03 | 1.73
14 | Oc1c(Cl)cc(Cl)cc1Sc1cc(Cl)cc(Cl)c1O [Bithionol] | 0.758 | 0.588 | 0.524 | 0.97 | 1.02 | 1.23
15 | CC(C)n1nc(-c2cc3cc(O)ccc3[nH]2)c2c(N)ncnc21 | 4.59 | 3.23 | 2.64 | 4.3 | 3.12 | 4.61
16 | O=C1NC(=O)C(c2ccccc2)(c2ccccc2)N1 [Phenytoin] | 0.857 | 0.495 | 1 | 1.34 | 0.945 | 0.752
17 | CCCC(=O)O[C@]1(C(=O)CCl)[C@H](C)C[C@@H]2[C@@H]3CCC4=CC(=O)C=C[C@]4(C)[C@]3(F)C(=O)C[C@@]21C [clobetasone butyrate] | 1.53 | 2.42 | 3.28 | 1.92 | 1.73 | 2.23
18 | CC(C)C(=O)OCC(=O)[C@@]12O[C@H](C3CCCCC3)O[C@@H]1C[C@H]1[C@@H]3CCC4=CC(=O)C=C[C@]4(C)[C@H]3[C@@H](O)C[C@@]12C [Ciclesonide] | 1.71 | 2.49 | 2.88 | 2.36 | 2.25 | 2.09
19 | CC(C)(C)C(=O)OCOC(=O)[C@@H]1N2C(=O)[C@@H](/N=C/N3CCCCCC3)[C@H]2SC1(C)C [Pivmecillinam hydrochloride] | 1.23 | 1.69 | 0.728 | 0.994 | 0.59 | 1.14
20 | Cc1cccc(-c2[nH]c(CNc3ccccc3F)nc2-c2ccc3ncnn3c2)n1 [Vactosertib ?(TEW-7197)] | 1.71 | 1.61 | 1.41 | 1.83 | 1.26 | 1.5
21 | Nc1ccc(S(=O)(=O)Nc2ccc(Cl)nn2)cc1 [Sulfachloropyridazine] | 1.32 | 1.01 | 0.856 | 0.835 | 0.669 | 1.25
22 | CO/N=C(\C(=O)N[C@@H]1C(=O)N2C(C(=O)O)=C(CSC(=O)c3ccco3)CS[C@H]12)c1csc(N)n1 [Ceftiofur] | 0.442 | 0.362 | 0.719 | 0.698 | 1.81 | 1.07
23 | NC(=N\CCCCCC/N=C(N)/N=C(\N)Nc1ccc(Cl)cc1)/N=C(\N)Nc1ccc(Cl)cc1 [Chlorhexidine diacetate] | 2.69 | 4.3 | 3.46 | 2.04 | 3.03 | 3.25
